In the first experiment the target is DCPS. Description: pooled miR-30 sensor sort-seq; sequence = guide strand. The following applies: shRNA.
Sequence TTCTGCAGTCTGAAGCCGGAGA came in with a sensor-assay potency score (higher = more potent) of -0.8.

Consider TTATACACCCACTGGATGCTGA, for which the sensor-assay potency score (higher = more potent) was -0.178.

Sequence TTCTGCAGGTGTTTCTCTGTGG showed a sensor-assay potency score (higher = more potent) of 0.117.

Sequence TAGGAAAATGATTTTGTCCCGC yielded a sensor-assay potency score (higher = more potent) of -0.432.

On to TTACATCATTCAGTTGTCTTGG, for which the sensor-assay potency score (higher = more potent) turned out to be 0.191.

On to TACCATTTCCAACTCCTGCCTC, for which the sensor-assay potency score (higher = more potent) is -0.586.

Regarding TAGTCATCTCCCGTCTCTCGGA, the sensor-assay potency score (higher = more potent) is -0.952.

TTTTAGAAAATTCACTTGGAGA returned a sensor-assay potency score (higher = more potent) of -0.97.

TTGTCTTGGAGGGAACAAGTGA: the sensor-assay potency score (higher = more potent) is -0.588.

Turning to TTCAATACTAGGAATAAGCCGG, the sensor-assay potency score (higher = more potent) is -0.221.

Regarding TATTCCTGTAGTCATCTCCCGT, the sensor-assay potency score (higher = more potent) was -0.287.

Another experiment concerns the target DCST1. The description is as above. The following applies: shRNA.
As to TTCTTTGCCCTCTTGTGCCATT, the sensor-assay potency score (higher = more potent) was -1.23.

As for TAGGTCATTGTAGAGGAACAGG, the sensor-assay potency score (higher = more potent) is -1.31.

The sequence TTCTTCGTAGATGTTCATGGGG registered a sensor-assay potency score (higher = more potent) of 0.19.

Consider TTGATCTGCAGCTCCACGGTGC, for which the sensor-assay potency score (higher = more potent) was -0.609.

Turning to TTGTAGAGGAACAGGATCCGCT, the sensor-assay potency score (higher = more potent) is -0.486.

TACAAGAACATAATCTTCTGTT: the sensor-assay potency score (higher = more potent) is 0.614.

Regarding TTGGGTACTAGTAGGAGGCTGG, the sensor-assay potency score (higher = more potent) worked out at 0.466.

In turn, TATCCCAGGACAAAGAGCCTGC yielded a sensor-assay potency score (higher = more potent) of -0.178.

Turning to TCTTCGTAGATGTTCATGGGGT, the sensor-assay potency score (higher = more potent) was -0.405.

Sequence ATCGGTACTGCAGCTCTCCAGT displayed a sensor-assay potency score (higher = more potent) of -0.753.

Take TTTGCTACTCAGCAGGTCCTTG: the sensor-assay potency score (higher = more potent) was -0.773.

Regarding TAACAGGCAGAGACACACTAAC, the sensor-assay potency score (higher = more potent) was -1.38.

In a further experiment the target is DCTN6. The experiment is described as above. To be noted: shRNA.
Regarding TAGATCACCGTATTCTCAGGGA, the sensor-assay potency score (higher = more potent) was 0.157.

In turn, TTTCACTTTCTACACATACAAC yielded a sensor-assay potency score (higher = more potent) of -1.58.

For TTAAGAGTACATAAACACTGTG, the sensor-assay potency score (higher = more potent) is -0.096.

As to TAAGAGTACATAAACACTGTGG, the sensor-assay potency score (higher = more potent) is -0.0797.

On to TTAGGGTGGATCACTGTCCGAG, for which the sensor-assay potency score (higher = more potent) is -0.692.

Sequence TTTAGGTTGCAACAAGCCCCAA came in with a sensor-assay potency score (higher = more potent) of -1.26.

In turn, TTTCATAGTCTTCTTTAGGTGG had a sensor-assay potency score (higher = more potent) of -0.245.

The sequence TTTCATCAAGAAATCCAGCTGT yielded a sensor-assay potency score (higher = more potent) of 0.825.

TAATTCTTGCTTTAGGGTGGAT registered a sensor-assay potency score (higher = more potent) of -0.47.

The sequence TAGGTTTTGGTTCTGGATCTTC came in with a sensor-assay potency score (higher = more potent) of -0.00342.

The sequence TTTCTACACATACAACTGCTCC showed a sensor-assay potency score (higher = more potent) of -0.672.

Another experiment deals with DCX. The experiment is described as above. The following applies: shRNA.
In turn, TTACTTGTGACTGTGGAGGAGA displayed a sensor-assay potency score (higher = more potent) of -0.0876.

For the sequence AATGACATTACACACATCTTGC, the sensor-assay potency score (higher = more potent) is -0.654.

As to TTCATTTAAATCAACTCCGATT, the sensor-assay potency score (higher = more potent) is -0.375.

Sequence TTCTCTTATATGGACTGTCTAT registered a sensor-assay potency score (higher = more potent) of -0.935.

On to TTGATCACAATGCTGTTCCTTA, for which the sensor-assay potency score (higher = more potent) amounted to 0.503.

Consider TTAAAGAACTTACCACACGTGG, for which the sensor-assay potency score (higher = more potent) is -0.728.

Values taken from the OligoGym collection.
Note: reference of the scale not given here.
